EBI2 block: blocks human EBI2 receptor beta-arrestin signaling; inhibition, % at 5 µM; 0.81% of 360,000 active; EBI2 beta-arrestin recruitment, luminescence, 7a,25-OHC stimulated; in the data active means inhibition above about 38%;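 further: enzyme fragment complementation signal reports receptor beta-arrestin coupling in cells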
Target sequence (P32249 whole entry, looked up, the tested form may be a part): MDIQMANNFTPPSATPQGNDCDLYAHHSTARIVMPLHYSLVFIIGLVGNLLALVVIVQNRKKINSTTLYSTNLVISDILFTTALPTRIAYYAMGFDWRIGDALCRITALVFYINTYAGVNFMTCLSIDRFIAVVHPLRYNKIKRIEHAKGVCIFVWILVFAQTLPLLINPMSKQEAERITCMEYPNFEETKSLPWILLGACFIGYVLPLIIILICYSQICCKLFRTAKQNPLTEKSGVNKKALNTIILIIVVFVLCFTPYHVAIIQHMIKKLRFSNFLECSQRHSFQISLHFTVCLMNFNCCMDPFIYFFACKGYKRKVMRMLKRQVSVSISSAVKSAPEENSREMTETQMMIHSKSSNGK
PfHsp90 set2: inhibits growth of yeast expressing Plasmodium falciparum Hsp90; S. cerevisiae expressing PfHsp90, BacTiter-Glo ATP, 48 h; yeast lacking PDR1 and PDR3 efflux regulators; 0.32% of 310,000 active; inhibition, % at 9.4 µM;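 active means every replicate shows inhibition above about 80%, whatever the replicate mean, limit read from the data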
tim23-1 inh: growth inhibitors of tim23-1 mutant yeast | S. cerevisiae tim23-1 growth, BacTiter-Glo luminescence, 24 h | inhibition, % at 20 µM | 1.3% of 330,000 active | AID 463212;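 active means growth inhibition of the mutant yeast at or above 50%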;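 further: temperature-sensitive mutant grown at 25 °C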
tim10-1 inh: growth inhibitors of tim10-1 mutant yeast; S. cerevisiae tim10-1 ts strain growth, BacTiter-Glo, 24 h; inhibition, % at 20 µM; 2.2% of 330,000 active; AID 463190;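 active means inhibition of at least 40%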;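 further: mutant grown at 25 °C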
TIM10 inh: inhibits growth of TIM10 yeast strain. 1.4% of 330,000 active. S. cerevisiae TIM10 strain growth, BacTiter-Glo luminescence, 24 h. inhibition, % at 10 µM;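 active means inhibition of 40% or more at the single tested concentration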;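 further: wild-type TIM10 isogenic control strain grown at permissive 25 °C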
SKKanGAS inh: SKKanGAS growth inhibition; AID 1662; 1.3% of 300,000 active; S. pyogenes SKKanGAS, kanamycin growth, BacTiter-Glo, 6 h; inhibition, % at 7.5 µM;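 active means mean replicate score, as percent of positive control median, at least 50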;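 further: strain carries kanamycin resistance gene driven by streptokinase promoter and grows in 40 µg/ml kanamycin; loss of luminescence reflects streptokinase promoter inhibition or plain growth inhibition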
Of the large screens only hits and unclear results are named; the others gave an inactive call. Only some compounds are listed: those with a hit (about 4.7% of all), similar ones and a draw of the others.

Cc1cc(C)cc(OCC(=O)Nc2ccc3c(c2)C(=O)c2ccccc2C3=O)c1	none
COc1ccc(C(=O)O/N=C(/c2cccs2)C(C)(C)C)cc1	none
CCCCCCCC/C=C\CCCCCCCC(=O)NCCO	PfHsp90 set2 109 (no result: SKKanGAS inh)
Cc1cccc(C)c1-n1nnnc1C(c1cccc2ccccc12)N1CCN(C/C=C/c2ccccc2)CC1 (stereo not drawn)	none (no result: PfHsp90 set2, tim23-1 inh, tim10-1 inh, TIM10 inh, SKKanGAS inh)
Cc1c(NC(=O)/C(C#N)=C/c2c(Oc3ccccc3)nc3ccccn3c2=O)c(=O)n(-c2ccccc2)n1C	none
O=c1c2ccccc2sn1-c1cc(S(=O)(=O)N2CCOCC2)ccc1N1CCOCC1	SKKanGAS inh 75.6
CC1(C)Cc2c(cnn2-c2ccccc2)C(NC(=O)CCCN2CCCC2=O)C1 (stereo not drawn)	SKKanGAS inh 61
COc1ccccc1C(NC(C)=O)c1cc(Cl)c2cccnc2c1O (stereo not drawn)	SKKanGAS inh 100
O=C(CSc1nncn1-c1ccccc1)Nc1cc(F)ccc1F	none
CCCN1CCc2c(sc(NC(=O)c3ccc(S(=O)(=O)N4CCN(C(=O)OCC)CC4)cc3)c2C(N)=O)C1	SKKanGAS inh 57.3
COc1ccccc1NS(=O)(=O)c1cc(C(=O)N2CC(C)CC(C)C2)ccc1C (stereo not drawn)	PfHsp90 set2 102.1
C/C(=N/NC(=O)c1cccs1)c1c(C)[nH]n(-c2nc3ccccc3s2)c1=O	SKKanGAS inh 55
Cc1ccc(CNC(=O)c2ccc(N3CCC4(CC3)CC(c3ccccc3)=NO4)c(NC(=O)c3ccc(Cl)c([N+](=O)[O-])c3)c2)cc1	none
CCC(=O)N1CCCC1(C)C(=O)Nc1ccc(C)c(C)c1 (stereo not drawn)	none (no result: PfHsp90 set2, tim23-1 inh, tim10-1 inh, TIM10 inh, SKKanGAS inh)
CC1CCCC(C)N1c1nnc(NC(=O)c2cc(-c3ccc(Br)cc3)on2)s1 (stereo not drawn)	SKKanGAS inh 51.0
Cc1ccccc1N(CC(=O)NCc1ccccc1)C(=O)CCC(=O)Nc1nccs1	none
COc1cccc(C(=O)Nc2nnc(-c3cccs3)o2)c1	SKKanGAS inh 77
O=C(CSc1nc2ccccc2s1)N/N=C/c1ccco1	none
O=C(COc1ccccc1)Nc1nnc(S(=O)(=O)N2CCCCCC2)s1	none
COc1cc(OC)cc(C(=O)NNC(=O)c2ccc3c(c2)OCCO3)c1	none (no result: PfHsp90 set2, SKKanGAS inh)
CCOC(=O)C1=C(C)NC(C)=C(C(=O)OC)C1c1cccc([N+](=O)[O-])c1 (stereo not drawn)	none
O=C(O)c1nc(-c2ccccc2)c(C(=O)NC2CC2)[nH]1	none (no result: PfHsp90 set2, tim23-1 inh, tim10-1 inh, TIM10 inh, SKKanGAS inh)
CC(=O)O[C@H]1[C@H](O)[C@H](Oc2c(O)c(C)c3c4c2[C@@H](C)CC[C@@H]4[C@@H](C)C[C@H]3C=C(C)C)O[C@@H](C)[C@H]1O	PfHsp90 set2 118.1 (no result: SKKanGAS inh)
COc1cc2nc(-c3ccc(Br)o3)oc(=O)c2cc1OC	none
O=C(Nc1ccc(F)c(Cl)c1)c1csc(COCCO)n1	none (no result: PfHsp90 set2, tim23-1 inh, tim10-1 inh, TIM10 inh, SKKanGAS inh)
S=C1Cc2ccccc2N1	PfHsp90 set2 107, SKKanGAS inh inconclusive (no result: tim23-1 inh, tim10-1 inh, TIM10 inh)
CCOC(=O)c1c(NC(=O)C2C3C=CC(CC3)C2C(=O)O)sc(C)c1C (stereo not drawn)	none
CC1CCN(C(=O)c2cc3ccccc3c(=O)o2)CC1	none
COc1ccc2cc(C(=O)/C=C/c3cc(OC)c(O)c(OC)c3)ccc2c1	SKKanGAS inh 68.6
O=C1/C(=N\S(=O)(=O)c2cccs2)C([n+]2cccc(Cc3ccccc3)c2)=C([O-])c2ccccc21	SKKanGAS inh 106
CCCCCCCCCc1nc2sc3c(c2c(=O)n1NC(=O)c1ccccc1[N+](=O)[O-])CC(C)(C)OC3	SKKanGAS inh 65
CCOC(=O)[C@]12CCCC=C1N(CCC1=CCCCC1)C(=O)[C@H](CC(=O)N1CCCC1)C2	none (no result: PfHsp90 set2, tim23-1 inh, tim10-1 inh, TIM10 inh, SKKanGAS inh)
COc1ccc(/C=C2/Sc3ccc(C(=O)N4CCc5ccccc5C4)cc3NC2=O)cc1	SKKanGAS inh 101.6
Cn1nc(-c2ccc(Cl)cc2)cc1NC(=O)Nc1ccccc1	none
CCOC(=O)C1=C(C)NC(C)=C(C(=O)OCC)C1c1ccc([N+](=O)[O-])s1	SKKanGAS inh 51.2
Cc1ccc(NC(=O)CSc2nc(O)cc(=O)n2-c2ccc(C)cc2)cc1	SKKanGAS inh 76.6
c1ccc(-c2cnn3c(-c4ccccc4)c(-c4ccccc4)nc3n2)cc1	none (no result: tim23-1 inh, tim10-1 inh, TIM10 inh, SKKanGAS inh)
O=C(N=Nc1c(O)[nH]c2ccccc12)Nc1ccccc1	none (no result: tim23-1 inh, tim10-1 inh, TIM10 inh, SKKanGAS inh)
CC(C)CC(=O)NC(NC(=S)Nc1sc2c(c1C#N)CCCC2)C(Cl)(Cl)Cl (stereo not drawn)	SKKanGAS inh 56 (no result: PfHsp90 set2)
Cc1csc(=O)n1CC(=O)OCC(=O)c1ccc(Br)cc1	none
COc1ccc(C(=O)O/N=C2\C(=O)N(C)c3ccccc32)cc1	PfHsp90 set2 105.3
c1ccc(CSc2ncnc3c2oc2ccccc23)cc1	SKKanGAS inh 52
COc1cccc(COC(=O)Cc2ccc(S(=O)(=O)N3CCOCC3)s2)c1OC	none (no result: SKKanGAS inh)
COc1cccc(NC=C2C(=O)OC(C)(C)OC2=O)c1	none
CSc1nsc2nc(=O)c(/C=C3\C=Nc4ccccc43)c(N)n12	SKKanGAS inh 50.3
CC(C)C[C@H](NC(=O)c1[nH]cnc1C(=O)N[C@H](C)c1ccccc1)C(=O)OCc1ccccc1	SKKanGAS inh 73
C=CCNC1=C(Cl)C(=O)N(Cc2ccccc2)C1=O	none
Nc1nc(-c2ccccn2)nc(N)c1Cc1ccc(Cl)cc1Cl	SKKanGAS inh 114
CCCSC(=S)c1c(C)[nH]n(-c2ccccc2)c1=O	SKKanGAS inh 89
Cc1nn(-c2ccccc2)c2sc(C(=O)N3CCc4ccccc4C3)cc12	SKKanGAS inh 55 (no result: tim23-1 inh, tim10-1 inh, TIM10 inh)
CCOC(=O)c1c(-c2ccc(C)o2)csc1NC(=S)NC(=O)c1cccs1	SKKanGAS inh 61
Cn1cc(/C=N/NC(=O)COc2ccccc2[N+](=O)[O-])c2ccccc21	none
Cn1c(=O)c2sccc2n(Cc2cccc(Br)c2)c1=O	none
CSc1oc(-c2ccco2)nc1S(=O)(=O)c1ccccc1	none
S=c1[nH]nc(C2CCCCC2)n1/N=C/c1c(Cl)cccc1Cl	SKKanGAS inh 52
Cc1ccc(/C=C/C2=NN(Cc3ccc(Cl)c(Cl)c3)C(=O)CC2)cc1	SKKanGAS inh 54 (no result: PfHsp90 set2)
Cc1sc(NC(=O)C2C3C=CC(C3)C2C(=O)O)c(C(N)=O)c1-c1ccc(C(C)C)cc1 (stereo not drawn)	SKKanGAS inh 52.7
Cc1cccc(NC(=O)C(=O)NNC(=O)c2ccc(C(C)(C)C)cc2)c1	SKKanGAS inh 85
CCCn1nc(C(=O)Oc2ccc3c(C)cc(=O)oc3c2)c2ccccc2c1=O	none

Screening data from PubChem.
